# Measurements: the supplement of paper PMC4022240
# ± gives the standard deviation.
# T1: HaloTag-ATRX ADD domain (163-292)
# T1 chain: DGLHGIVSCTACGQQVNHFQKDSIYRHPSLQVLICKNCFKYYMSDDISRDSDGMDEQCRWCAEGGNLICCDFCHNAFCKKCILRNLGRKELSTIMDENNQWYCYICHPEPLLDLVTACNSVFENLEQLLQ
# B1: H3 20-32 L A T Kme A A R Kme S A P A T (peptide)
# chain: LATKAARKSAPAT
# B2: H3 20-32 L A T Kac A A R Kac S A P A T (peptide)
# chain: LATKAARKSAPAT
# B3: H3 20-32 L A T Kac A A R Kme2 S A P A T (peptide)
# chain: LATKAARKSAPAT
# B4: H3 20-32 L A T Kme2 A A R Kme2 S A P A T (peptide)
# chain: LATKAARKSAPAT
# B5: H3 20-32 L A T Kme3 A A R Kme2 S A P A T (peptide)
# chain: LATKAARKSAPAT
# B6: H3 20-32 L A T Kme2 A A R Kme3 S A P A T (peptide)
# chain: LATKAARKSAPAT
# B7: H3 20-32 L A T Kme3 A A R K S A P A T (peptide)
# chain: LATKAARKSAPAT
# B8: H3 20-32 L A T Kme A A R Kme2 S A P A T (peptide)
# chain: LATKAARKSAPAT
# B9: H3 20-32 L A T Kme3 A A R Kme3 S A P A T (peptide)
# chain: LATKAARKSAPAT
# B10: H3 20-32 L A T Kac A A R K S A P A T (peptide)
# chain: LATKAARKSAPAT
# Tests used:
# Experiment in all cases: peptide microarray binding signal (635 nm), min-max normalized on array (fraction of array maximum); higher = stronger binding
# Conditions in all cases: peptide region: H3 20-32
# [1] = molecular target: T1, HaloTag-ATRX ADD domain (163-292)
# In short: (§1)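 Two probe formats were used for 1 h at 4°C: biotin-labelled HaloTag reader fusions (10 nM to 1 μM) with streptavidin-Alexa Fluor 647, and rabbit histone antibodies (1:10,000 to 1:2,000) with anti-rabbit Alexa 647. Both were applied to nitrocellulose arrays of histone 13-mer peptide–cellulose conjugates printed in triplicate with a Cy3 tracer and blocked overnight at 4°C. Signal was read at 635 nm and misprints at 532 nm on an Axon GenePix 4000B. Binding signal is expressed as the triplicate-spot mean intensity, min-max scaled for each library.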
# [2] = molecular target: HaloTag-ING2 PHD (mouse Ing2 200-280)
# In short: as §1
# [3] = molecular target: anti-H3K4me3 antibody ab8580
# In short: as §1
# [4] = molecular target: anti-H3K9me3 antibody ab8898
# In short: as §1
# [5] = peptide modifications: H3K23me1 H3K27me1, binder concentration: 1:2,000 dilution
# [6] = peptide modifications: H3K23me1 H3K27me1, binder concentration: 1:10,000 dilution
# [7] = peptide modifications: H3K23ac H3K27ac, binder concentration: 1:2,000 dilution
# [8] = peptide modifications: H3K23ac H3K27ac, binder concentration: 1:10,000 dilution
# [9] = peptide modifications: H3K23ac H3K27me2, binder concentration: 1:2,000 dilution
# [10] = peptide modifications: H3K23ac H3K27me2, binder concentration: 1:10,000 dilution
# [11] = peptide modifications: H3K23me2 H3K27me2, binder concentration: 1:2,000 dilution
# [12] = peptide modifications: H3K23me2 H3K27me2, binder concentration: 1:10,000 dilution
# [13] = peptide modifications: H3K23me3 H3K27me2, binder concentration: 1:2,000 dilution
# [14] = peptide modifications: H3K23me3 H3K27me2, binder concentration: 1:10,000 dilution
# [15] = peptide modifications: H3K23me2 H3K27me3, binder concentration: 1:2,000 dilution
# [16] = peptide modifications: H3K23me2 H3K27me3, binder concentration: 1:10,000 dilution
# [17] = peptide modifications: H3K23me3, binder concentration: 1:2,000 dilution
# [18] = peptide modifications: H3K23me3, binder concentration: 1:10,000 dilution
# [19] = peptide modifications: H3K23me1 H3K27me2, binder concentration: 1:2,000 dilution
# [20] = peptide modifications: H3K23me1 H3K27me2, binder concentration: 1:10,000 dilution
# [21] = peptide modifications: H3K23me3 H3K27me3, binder concentration: 1:2,000 dilution
# [22] = peptide modifications: H3K23me3 H3K27me3, binder concentration: 1:10,000 dilution
# [23] = peptide modifications: H3K23ac, binder concentration: 1:2,000 dilution
# [24] = peptide modifications: H3K23ac, binder concentration: 1:10,000 dilution
binder,measurement,setting,value
B1,peptide microarray binding signal,"[1]; peptide modifications: H3K23me1 H3K27me1, binder concentration: 50 nM",0.00404 ± 0.00027
same,peptide microarray binding signal,"[1]; peptide modifications: H3K23me1 H3K27me1, binder concentration: 500 nM",0.00976 ± 0.00044
same,peptide microarray binding signal,"[2]; peptide modifications: H3K23me1 H3K27me1, binder concentration: 10 nM",0.015 ± 0.00066
same,peptide microarray binding signal,"[2]; peptide modifications: H3K23me1 H3K27me1, binder concentration: 100 nM",0.0215 ± 0.0021
same,peptide microarray binding signal,[3]; [5],0.0102 ± 0.0036
same,peptide microarray binding signal,[3]; [6],0.01 ± 0.00092
same,peptide microarray binding signal,[4]; [5],0.00488 ± 0.00067
same,peptide microarray binding signal,[4]; [6],0.0045 ± 0.00019
B2,peptide microarray binding signal,"[1]; peptide modifications: H3K23ac H3K27ac, binder concentration: 50 nM",0.0196 ± 0.0013
same,peptide microarray binding signal,"[1]; peptide modifications: H3K23ac H3K27ac, binder concentration: 500 nM",0.0397 ± 0.0034
same,peptide microarray binding signal,"[2]; peptide modifications: H3K23ac H3K27ac, binder concentration: 10 nM",0.0424 ± 0.0038
same,peptide microarray binding signal,"[2]; peptide modifications: H3K23ac H3K27ac, binder concentration: 100 nM",0.0536 ± 0.0026
same,peptide microarray binding signal,[3]; [7],0.0164 ± 0.0012
same,peptide microarray binding signal,[3]; [8],0.0172 ± 0.00041
same,peptide microarray binding signal,[4]; [7],0.016 ± 0.002
same,peptide microarray binding signal,[4]; [8],0.00848 ± 0.00094
B3,peptide microarray binding signal,"[1]; peptide modifications: H3K23ac H3K27me2, binder concentration: 50 nM",0.00426 ± 0.0002
same,peptide microarray binding signal,"[1]; peptide modifications: H3K23ac H3K27me2, binder concentration: 500 nM",0.00929 ± 0.0011
same,peptide microarray binding signal,"[2]; peptide modifications: H3K23ac H3K27me2, binder concentration: 10 nM",0.0152 ± 0.0015
same,peptide microarray binding signal,"[2]; peptide modifications: H3K23ac H3K27me2, binder concentration: 100 nM",0.0206 ± 0.00053
same,peptide microarray binding signal,[3]; [9],0.00765 ± 0.0019
same,peptide microarray binding signal,[3]; [10],0.00719 ± 0.00029
same,peptide microarray binding signal,[4]; [9],0.00344 ± 0.001
same,peptide microarray binding signal,[4]; [10],0.00329 ± 0.00032
B4,peptide microarray binding signal,"[1]; peptide modifications: H3K23me2 H3K27me2, binder concentration: 50 nM",0.00511 ± 6.7e-05
same,peptide microarray binding signal,"[1]; peptide modifications: H3K23me2 H3K27me2, binder concentration: 500 nM",0.00781 ± 0.00026
same,peptide microarray binding signal,"[2]; peptide modifications: H3K23me2 H3K27me2, binder concentration: 10 nM",0.0143 ± 0.0011
same,peptide microarray binding signal,"[2]; peptide modifications: H3K23me2 H3K27me2, binder concentration: 100 nM",0.0265 ± 0.003
same,peptide microarray binding signal,[3]; [11],0.001114 ± 9.2e-06
same,peptide microarray binding signal,[3]; [12],0.000799 ± 8.3e-06
same,peptide microarray binding signal,[4]; [11],0.000861 ± 5.4e-05
same,peptide microarray binding signal,[4]; [12],0.000692 ± 1.9e-05
B5,peptide microarray binding signal,"[1]; peptide modifications: H3K23me3 H3K27me2, binder concentration: 50 nM",0.00871 ± 0.00075
same,peptide microarray binding signal,"[1]; peptide modifications: H3K23me3 H3K27me2, binder concentration: 500 nM",0.0107 ± 0.0013
same,peptide microarray binding signal,"[2]; peptide modifications: H3K23me3 H3K27me2, binder concentration: 10 nM",0.0148 ± 0.0008
same,peptide microarray binding signal,"[2]; peptide modifications: H3K23me3 H3K27me2, binder concentration: 100 nM",0.0242 ± 0.0018
same,peptide microarray binding signal,[3]; [13],0.0639 ± 0.034
same,peptide microarray binding signal,[3]; [14],0.0807 ± 0.021
same,peptide microarray binding signal,[4]; [13],0.0464 ± 0.016
same,peptide microarray binding signal,[4]; [14],0.0257 ± 0.0034
B6,peptide microarray binding signal,"[1]; peptide modifications: H3K23me2 H3K27me3, binder concentration: 50 nM",0.0058 ± 9.2e-05
same,peptide microarray binding signal,"[1]; peptide modifications: H3K23me2 H3K27me3, binder concentration: 500 nM",0.00581 ± 0.00013
same,peptide microarray binding signal,"[2]; peptide modifications: H3K23me2 H3K27me3, binder concentration: 10 nM",0.01343 ± 4.8e-05
same,peptide microarray binding signal,"[2]; peptide modifications: H3K23me2 H3K27me3, binder concentration: 100 nM",0.0205 ± 0.00075
same,peptide microarray binding signal,[3]; [15],0.02482 ± 0.00013
same,peptide microarray binding signal,[3]; [16],0.0215 ± 0.00042
same,peptide microarray binding signal,[4]; [15],0.0892 ± 0.0073
same,peptide microarray binding signal,[4]; [16],0.0609 ± 0.0066
B7,peptide microarray binding signal,"[1]; peptide modifications: H3K23me3, binder concentration: 50 nM",0.00323 ± 0.00014
same,peptide microarray binding signal,"[1]; peptide modifications: H3K23me3, binder concentration: 500 nM",0.00476 ± 6.4e-05
same,peptide microarray binding signal,"[2]; peptide modifications: H3K23me3, binder concentration: 10 nM",0.00931 ± 0.00034
same,peptide microarray binding signal,"[2]; peptide modifications: H3K23me3, binder concentration: 100 nM",0.0181 ± 0.00055
same,peptide microarray binding signal,[3]; [17],0.0211 ± 0.0028
same,peptide microarray binding signal,[3]; [18],0.0168 ± 0.00023
same,peptide microarray binding signal,[4]; [17],0.0113 ± 0.0027
same,peptide microarray binding signal,[4]; [18],0.00634 ± 0.00064
B8,peptide microarray binding signal,"[1]; peptide modifications: H3K23me1 H3K27me2, binder concentration: 50 nM",0.00395 ± 5.6e-05
same,peptide microarray binding signal,"[1]; peptide modifications: H3K23me1 H3K27me2, binder concentration: 500 nM",0.002619 ± 2.1e-05
same,peptide microarray binding signal,"[2]; peptide modifications: H3K23me1 H3K27me2, binder concentration: 10 nM",0.00537 ± 9.5e-05
same,peptide microarray binding signal,"[2]; peptide modifications: H3K23me1 H3K27me2, binder concentration: 100 nM",0.00539 ± 7.3e-05
same,peptide microarray binding signal,[3]; [19],0.00217 ± 0.00021
same,peptide microarray binding signal,[3]; [20],0.00331 ± 4.7e-05
same,peptide microarray binding signal,[4]; [19],0.0018 ± 6.4e-05
same,peptide microarray binding signal,[4]; [20],0.00161 ± 3.1e-05
B9,peptide microarray binding signal,"[1]; peptide modifications: H3K23me3 H3K27me3, binder concentration: 50 nM",0.00527 ± 0.00011
same,peptide microarray binding signal,"[1]; peptide modifications: H3K23me3 H3K27me3, binder concentration: 500 nM",0.00571 ± 0.00016
same,peptide microarray binding signal,"[2]; peptide modifications: H3K23me3 H3K27me3, binder concentration: 10 nM",0.0186 ± 0.00059
same,peptide microarray binding signal,"[2]; peptide modifications: H3K23me3 H3K27me3, binder concentration: 100 nM",0.0317 ± 0.00033
same,peptide microarray binding signal,[3]; [21],0.0764 ± 0.0055
same,peptide microarray binding signal,[3]; [22],0.116 ± 0.014
same,peptide microarray binding signal,[4]; [21],0.115 ± 0.01
same,peptide microarray binding signal,[4]; [22],0.08 ± 0.0081
B10,peptide microarray binding signal,"[1]; peptide modifications: H3K23ac, binder concentration: 50 nM",0.00514 ± 8.6e-05
same,peptide microarray binding signal,"[1]; peptide modifications: H3K23ac, binder concentration: 500 nM",0.00843 ± 0.00057
same,peptide microarray binding signal,"[2]; peptide modifications: H3K23ac, binder concentration: 10 nM",0.0139 ± 0.0003
same,peptide microarray binding signal,"[2]; peptide modifications: H3K23ac, binder concentration: 100 nM",0.021 ± 0.00086
same,peptide microarray binding signal,[3]; [23],0.00479 ± 0.00097
same,peptide microarray binding signal,[3]; [24],0.00388 ± 0.00011
same,peptide microarray binding signal,[4]; [23],0.002703 ± 1.4e-05
same,peptide microarray binding signal,[4]; [24],0.00265 ± 8.4e-05
